Drawing on the supplement of paper PMC10849652, this text covers log2 fold change for 74 targets.

About 7,900 targets were measured; listed, in parts, are those with a hit and a random draw of the rest. About 0.6% of all pairs of compound and target were hits. A number with no mark means an inactive call.

Compound in the assay: c1cn2cc(-c3ccc4cn[nH]c4c3)nc(Nc3ccc(N4CCOCC4)cc3)c2n1 [entospletinib]
Kind of assay: log2 fold change, soluble protein after heating vs DMSO (PISA); higher = thermal stabilisation; K562 cells, 10 uM, 30 min; active = over 0.2 and 3.5 SD of the protein, either way, in both replicates (recomputed). Summed up:
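Soluble protein was quantified by TMTpro 16plex LC-MS/MS after channel sums were equalised. It was obtained as the supernatant after 21,000xg for 90 min from pooled aliquots of K562 cells (2×10^6 cells/mL, 10 μM compound, 30 min) heated for 3 min across 48°C-58°C and extracted in PBS with 0.5% NP-40 at 4°C. Thermal stability values are relative to control samples and come from duplicates. They are given as log2 fold changes.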

Chain of UniProt Q96IZ7 (Q96IZ7 whole entry, looked up): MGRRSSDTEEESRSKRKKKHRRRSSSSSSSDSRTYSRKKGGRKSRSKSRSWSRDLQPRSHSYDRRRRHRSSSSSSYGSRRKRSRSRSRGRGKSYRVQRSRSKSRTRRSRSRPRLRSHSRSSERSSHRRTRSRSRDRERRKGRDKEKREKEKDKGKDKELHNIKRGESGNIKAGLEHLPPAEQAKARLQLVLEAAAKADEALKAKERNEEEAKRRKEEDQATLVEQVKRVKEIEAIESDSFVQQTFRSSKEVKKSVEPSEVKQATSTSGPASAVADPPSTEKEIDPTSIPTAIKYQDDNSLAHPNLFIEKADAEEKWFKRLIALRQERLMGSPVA
Chain of UniProt Q9Y6Y8 (Q9Y6Y8 whole entry, looked up): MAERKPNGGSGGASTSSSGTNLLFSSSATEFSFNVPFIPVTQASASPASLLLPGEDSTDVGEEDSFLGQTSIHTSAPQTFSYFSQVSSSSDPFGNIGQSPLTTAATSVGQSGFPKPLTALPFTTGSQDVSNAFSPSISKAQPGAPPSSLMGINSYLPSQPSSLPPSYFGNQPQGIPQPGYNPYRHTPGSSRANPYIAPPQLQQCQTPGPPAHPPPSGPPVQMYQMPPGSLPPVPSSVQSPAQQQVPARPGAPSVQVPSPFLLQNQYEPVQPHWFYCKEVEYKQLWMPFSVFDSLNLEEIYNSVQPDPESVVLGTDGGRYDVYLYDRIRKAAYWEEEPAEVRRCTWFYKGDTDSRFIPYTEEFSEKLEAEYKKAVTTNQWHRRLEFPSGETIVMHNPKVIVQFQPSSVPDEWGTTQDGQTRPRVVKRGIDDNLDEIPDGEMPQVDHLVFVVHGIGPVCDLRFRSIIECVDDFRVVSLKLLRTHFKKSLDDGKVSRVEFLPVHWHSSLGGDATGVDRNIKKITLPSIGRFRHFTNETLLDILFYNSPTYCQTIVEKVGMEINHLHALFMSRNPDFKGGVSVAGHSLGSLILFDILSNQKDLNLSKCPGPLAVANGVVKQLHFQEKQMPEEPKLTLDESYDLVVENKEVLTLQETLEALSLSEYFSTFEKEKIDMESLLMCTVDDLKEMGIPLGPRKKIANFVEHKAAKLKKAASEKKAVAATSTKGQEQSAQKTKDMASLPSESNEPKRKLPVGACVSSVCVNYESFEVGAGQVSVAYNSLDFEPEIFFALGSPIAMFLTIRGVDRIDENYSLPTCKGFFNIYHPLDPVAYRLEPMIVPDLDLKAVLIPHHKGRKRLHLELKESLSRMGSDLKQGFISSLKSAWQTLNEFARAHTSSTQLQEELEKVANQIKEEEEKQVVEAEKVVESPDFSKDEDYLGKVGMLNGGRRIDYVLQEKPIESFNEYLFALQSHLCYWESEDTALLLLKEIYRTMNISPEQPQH
Chain of UniProt Q8TC12 (Q8TC12 whole entry, looked up): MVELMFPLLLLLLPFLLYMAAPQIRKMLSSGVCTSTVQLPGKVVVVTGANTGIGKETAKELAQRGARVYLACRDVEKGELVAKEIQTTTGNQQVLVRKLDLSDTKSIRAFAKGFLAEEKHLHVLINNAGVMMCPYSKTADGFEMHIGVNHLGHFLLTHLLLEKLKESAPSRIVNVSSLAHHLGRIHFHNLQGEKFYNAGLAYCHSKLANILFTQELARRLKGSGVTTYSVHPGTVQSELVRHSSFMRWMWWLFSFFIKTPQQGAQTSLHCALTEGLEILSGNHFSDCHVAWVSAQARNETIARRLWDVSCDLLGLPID
Chain of UniProt Q8TBN0 (Q8TBN0 whole entry, looked up): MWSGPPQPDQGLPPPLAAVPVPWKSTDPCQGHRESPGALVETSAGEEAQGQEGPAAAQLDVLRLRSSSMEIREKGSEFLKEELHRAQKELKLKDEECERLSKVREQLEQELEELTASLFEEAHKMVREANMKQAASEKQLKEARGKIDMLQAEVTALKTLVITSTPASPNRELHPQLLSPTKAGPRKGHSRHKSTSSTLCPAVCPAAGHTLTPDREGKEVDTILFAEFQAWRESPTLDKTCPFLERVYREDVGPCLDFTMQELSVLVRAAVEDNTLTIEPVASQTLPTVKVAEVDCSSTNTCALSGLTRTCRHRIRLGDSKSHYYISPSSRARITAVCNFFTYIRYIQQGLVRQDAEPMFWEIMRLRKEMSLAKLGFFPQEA
Chain of UniProt Q15418 (Q15418 whole entry, looked up): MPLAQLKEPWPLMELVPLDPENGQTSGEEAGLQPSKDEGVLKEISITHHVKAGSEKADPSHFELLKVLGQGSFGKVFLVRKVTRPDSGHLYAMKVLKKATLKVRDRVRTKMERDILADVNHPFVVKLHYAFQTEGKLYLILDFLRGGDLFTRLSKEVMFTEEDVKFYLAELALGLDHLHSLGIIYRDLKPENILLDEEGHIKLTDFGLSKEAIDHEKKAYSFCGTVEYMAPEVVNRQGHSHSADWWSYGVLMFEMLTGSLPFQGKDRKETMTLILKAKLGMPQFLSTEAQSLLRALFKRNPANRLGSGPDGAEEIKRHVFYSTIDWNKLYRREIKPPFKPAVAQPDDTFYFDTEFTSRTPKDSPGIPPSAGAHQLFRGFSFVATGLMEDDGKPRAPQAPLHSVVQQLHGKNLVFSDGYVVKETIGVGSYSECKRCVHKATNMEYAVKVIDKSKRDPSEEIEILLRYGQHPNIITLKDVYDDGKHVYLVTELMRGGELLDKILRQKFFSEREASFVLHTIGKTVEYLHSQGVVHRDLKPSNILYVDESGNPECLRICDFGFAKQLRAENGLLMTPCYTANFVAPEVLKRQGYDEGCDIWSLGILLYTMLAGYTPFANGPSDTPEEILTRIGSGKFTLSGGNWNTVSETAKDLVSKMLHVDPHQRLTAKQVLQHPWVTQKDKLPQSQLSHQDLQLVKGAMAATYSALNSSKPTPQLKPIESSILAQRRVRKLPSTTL
Chain of UniProt P62070 (P62070 whole entry, looked up): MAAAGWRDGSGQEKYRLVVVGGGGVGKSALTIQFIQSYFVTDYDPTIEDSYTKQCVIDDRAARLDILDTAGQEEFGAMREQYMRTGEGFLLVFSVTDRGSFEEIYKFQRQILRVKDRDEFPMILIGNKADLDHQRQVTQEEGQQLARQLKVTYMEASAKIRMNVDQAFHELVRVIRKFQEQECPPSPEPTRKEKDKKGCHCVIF
Chain of UniProt Q96T23 (Q96T23 whole entry, looked up): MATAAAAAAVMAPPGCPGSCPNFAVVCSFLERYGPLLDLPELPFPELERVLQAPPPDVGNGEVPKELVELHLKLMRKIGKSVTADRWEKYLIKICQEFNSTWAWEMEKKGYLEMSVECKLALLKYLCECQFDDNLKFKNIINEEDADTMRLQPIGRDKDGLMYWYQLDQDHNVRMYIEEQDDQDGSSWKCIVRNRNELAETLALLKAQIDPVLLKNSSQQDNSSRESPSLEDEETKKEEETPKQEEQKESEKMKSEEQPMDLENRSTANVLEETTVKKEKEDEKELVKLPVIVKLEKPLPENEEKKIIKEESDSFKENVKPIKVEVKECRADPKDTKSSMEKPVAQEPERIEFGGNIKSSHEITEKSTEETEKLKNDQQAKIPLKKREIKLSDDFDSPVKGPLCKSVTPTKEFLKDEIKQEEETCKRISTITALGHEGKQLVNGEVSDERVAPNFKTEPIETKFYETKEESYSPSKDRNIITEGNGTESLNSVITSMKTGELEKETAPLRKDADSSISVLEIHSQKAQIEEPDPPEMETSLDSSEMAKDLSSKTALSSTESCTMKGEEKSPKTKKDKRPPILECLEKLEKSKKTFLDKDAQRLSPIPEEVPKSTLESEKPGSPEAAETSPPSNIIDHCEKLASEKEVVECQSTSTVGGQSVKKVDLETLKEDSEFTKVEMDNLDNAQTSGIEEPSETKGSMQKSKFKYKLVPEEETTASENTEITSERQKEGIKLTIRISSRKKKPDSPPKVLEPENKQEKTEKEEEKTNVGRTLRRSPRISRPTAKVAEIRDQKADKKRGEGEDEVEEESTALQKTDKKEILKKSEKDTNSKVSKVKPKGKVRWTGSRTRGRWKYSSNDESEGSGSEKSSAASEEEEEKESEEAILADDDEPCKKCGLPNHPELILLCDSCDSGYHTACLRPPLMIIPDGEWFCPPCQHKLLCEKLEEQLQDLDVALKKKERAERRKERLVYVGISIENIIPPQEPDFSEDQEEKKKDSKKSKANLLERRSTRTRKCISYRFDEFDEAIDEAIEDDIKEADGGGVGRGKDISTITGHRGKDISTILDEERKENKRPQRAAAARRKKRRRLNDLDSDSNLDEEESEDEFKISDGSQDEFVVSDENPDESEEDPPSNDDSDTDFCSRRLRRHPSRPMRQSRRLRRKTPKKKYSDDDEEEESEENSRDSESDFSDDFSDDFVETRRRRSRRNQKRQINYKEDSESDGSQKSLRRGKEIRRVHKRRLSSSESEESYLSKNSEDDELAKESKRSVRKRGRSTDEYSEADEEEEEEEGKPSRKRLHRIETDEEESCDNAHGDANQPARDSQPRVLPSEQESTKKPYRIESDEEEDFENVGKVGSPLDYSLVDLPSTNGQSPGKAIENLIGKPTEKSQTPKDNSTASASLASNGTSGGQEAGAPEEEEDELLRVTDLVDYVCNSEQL
Chain of UniProt Q04206 (Q04206 whole entry, looked up): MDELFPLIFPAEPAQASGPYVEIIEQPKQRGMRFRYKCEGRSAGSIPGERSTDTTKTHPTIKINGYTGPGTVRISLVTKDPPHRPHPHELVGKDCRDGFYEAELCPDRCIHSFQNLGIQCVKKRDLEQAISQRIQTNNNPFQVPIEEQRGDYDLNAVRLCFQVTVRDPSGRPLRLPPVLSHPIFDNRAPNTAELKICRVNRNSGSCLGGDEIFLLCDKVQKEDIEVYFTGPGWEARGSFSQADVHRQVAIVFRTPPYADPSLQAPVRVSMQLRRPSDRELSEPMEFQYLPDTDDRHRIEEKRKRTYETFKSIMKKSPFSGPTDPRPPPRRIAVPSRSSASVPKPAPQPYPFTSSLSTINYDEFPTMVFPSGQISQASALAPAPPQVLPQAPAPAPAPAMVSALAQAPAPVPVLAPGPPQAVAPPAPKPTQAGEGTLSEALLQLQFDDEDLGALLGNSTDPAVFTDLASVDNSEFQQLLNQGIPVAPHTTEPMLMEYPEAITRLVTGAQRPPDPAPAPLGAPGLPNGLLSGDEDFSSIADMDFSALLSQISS

Take SENP6 (UniProt Q9GZR1): the log2 fold change was -0.005. As to SIK3 (UniProt H0Y4E8), the log2 fold change was 0.021. For RIC8A isoform 3 (UniProt Q9NPQ8), the log2 fold change is 0.095. RALGPS2 (UniProt Q86X27): the log2 fold change is -0.153. With SIDT2 isoform 2 (UniProt Q8NBJ9), the log2 fold change was -0.003.

With RBM26 isoform 2 (UniProt Q5T8P6), the log2 fold change is -0.021. As to SDHAF2 (UniProt Q9NX18), the log2 fold change was 0.001. For SASH1 (UniProt O94885), the log2 fold change was 0.053.

With RBM25 (UniProt P49756), the log2 fold change was -0.078.

Turning to RBM39 (UniProt Q14498), the log2 fold change was -0.125.

As for RAD50 isoform 2 (UniProt Q92878), the log2 fold change is -0.02. Take SEPTIN5 (UniProt Q99719): the log2 fold change was -0.011. As to RPS16 (UniProt P62249), the log2 fold change is 0.074. Under SETMAR (UniProt Q53H47) stands 0.075; under RB1CC1 (UniProt Q8TDY2), -0.041; under RNF187 (UniProt Q5TA31), 0.027. Turning to RNF14 (UniProt Q9UBS8), the log2 fold change is 0.035. Regarding RSF1 (UniProt Q96T23), the log2 fold change is 0.052. For the target RPRD1B (UniProt Q9NQG5), the log2 fold change was 0.037. Regarding RPTOR (UniProt Q8N122), the log2 fold change was -0.048. Then RPP25L (UniProt Q8N5L8), with 0.066; and RPL38 (UniProt P63173), with -0.014.

As for RBMY1E (UniProt A6NEQ0), the log2 fold change was -0.057. On to SH3GL1 (UniProt Q99961), for which the log2 fold change was -0.008. Under SEC16A isoform 5 (UniProt O15027) stands 0.069; under SCYL3 isoform 2 (UniProt Q8IZE3), -0.09; under RIOK3 (UniProt O14730), -0.001. Under SETD3 (UniProt Q86TU7) stands 0.001. As to RPS14 (UniProt P62263), the log2 fold change is 0.025.

For SERINC3 (UniProt Q13530), the log2 fold change was 0.01. As to RPS18 (UniProt P62269), the log2 fold change is 0.094.

Regarding RPA1 (UniProt P27694), the log2 fold change was -0.024.

As to RBM4 (UniProt Q9BWF3), the log2 fold change is 0.077. Then RCOR3 isoform 3 (UniProt Q9P2K3), with -0.088. In the case of SCO2 (UniProt O43819), the log2 fold change was -0.118. Turning to RAD51 (UniProt Q06609), the log2 fold change is -0.127. Under RAB3D (UniProt O95716) stands 0.004. Take SDCBP isoform 2 (UniProt O00560): the log2 fold change was -0.2. Under SACM1L (UniProt Q9NTJ5) stands 0.004; under RSRC1 (UniProt Q96IZ7), 0.076; under RPS20 isoform 2 (UniProt P60866), 0.064. Take RIPK1 (UniProt Q13546): the log2 fold change is 0.135. Take RTF2 (UniProt Q9BY42): the log2 fold change is -0.069. As for RRAGC (UniProt Q9HB90), the log2 fold change was 0.021.

On to RPL31 (UniProt P62899), for which the log2 fold change is 0.098. Regarding RAC3 (UniProt P60763), the log2 fold change was 0.071.

Take RUFY3 isoform 3 (UniProt Q7L099): the log2 fold change was -0.046. As to RPS6KA1 isoform 2 (UniProt Q15418), the log2 fold change is 0.026. For the target RAB8B (UniProt Q92930), the log2 fold change was -0.04. For RBIS (UniProt Q8N0T1), the log2 fold change is -0.031. As to RDH11 (UniProt Q8TC12), the log2 fold change was 0.082. For the target SCCPDH (UniProt Q8NBX0), the log2 fold change was 0.076. With RSPRY1 (UniProt Q96DX4), the log2 fold change is -0.023. Then SCD (UniProt O00767), with 0.023; and SCAF8 isoform 2 (UniProt Q9UPN6), with -0.042; and RPS3A (UniProt P61247), with 0.082. For RELA (UniProt Q04206), the log2 fold change is -0.062. In the case of RPS5 (UniProt P46782), the log2 fold change was 0.037.

RCN3 (UniProt Q96D15): the log2 fold change is -0.156. Under RMC1 (UniProt Q96DM3) stands -0.03; under RPS6KA5 (UniProt O75582), -0.094; under SLC18B1 (UniProt Q6NT16), 0.027.

As to SDC3 (UniProt O75056), the log2 fold change was -0.853 (active). On to RNF220 (UniProt Q5VTB9), for which the log2 fold change is -0.021. Take SCG3 (UniProt Q8WXD2): the log2 fold change is 0.091. As for RRAS2 isoform 4 (UniProt P62070), the log2 fold change was -0.012. On to RHOXF2 (UniProt Q9BQY4), for which the log2 fold change was 0.062. Turning to SEC23IP (UniProt Q9Y6Y8), the log2 fold change is -0.06. Regarding SEH1L isoform 1 (UniProt Q96EE3), the log2 fold change was 0.007. Then RAB3IL1 (UniProt Q8TBN0), with 0.005; and RPS15 (UniProt P62841), with 0.186; and RPS13 (UniProt P62277), with 0.148.

On to RPS2 (UniProt P15880), for which the log2 fold change is 0.08. Under RUFY1 (UniProt Q96T51) stands 0.042.
